Luciferase inh = Firefly luciferase inhibition profiling of diverse chemical library using quantitative high-throughput screening; purified P. pyralis luciferase, luminescence, biochemical; Potency, µM (series often up to 115 µM), hits mostly inhibitors; 2.5% of 76,000 active; AID 1347043, 2019; note: nearly all actives have a fitted effect of over 65% in size
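Purified 10nM P. pyralis luciferase with 10uM D-luciferin and 10uM ATP in 50mM Tris acetate pH 7.5, 10mM Mg acetate, 0.01% Tween-20, 0.05% BSA. qHTS titration; luminescence read by CCD imager.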
HEK293 tox = Cytotoxic Profiling in HEK 293 Cell Line of Diverse Libraries Using Quantitative High-Throughput Screening. AID 1345083, 2018. Potency, µM (titrated, usually from 115 µM), inactives show at the highest dose activity change, negative = cytotoxicity, most hits filed as inhibitors. 6.6% of 94,000 active. HEK 293 viability, ATP luminescence (CellTiter-Glo), 48-72 h; note: nearly all actives have a fitted effect of over 60% in size
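ATP-coupled CellTiter-Glo luminescence served as viability read-out, recorded 10 min after reagent addition at room temperature. HEK 293 cells, 250 cells/well, had been incubated with pintool-transferred compound for 48 or 72 hr at 37 degree Celsius.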
GPT2 inhibitor = Primary qHTS assay for inhibitors of Glutamate pyruvate transaminase 2 (GPT2) | Alanine aminotransferase 2 (Homo sapiens), Q8TD30 | Recombinant GPT2, coupled pyruvate oxidase/HRP Amplex Red fluorescence | Potency, µM (titrated, usually from 57.7 µM), for inactives: top-dose activity change, negative = inhibition, most hits filed as inhibitors | 0.25% of 100,000 active; note: nearly all actives have a fitted effect of over 60% in size
Target sequence (Q8TD30 whole entry, looked up): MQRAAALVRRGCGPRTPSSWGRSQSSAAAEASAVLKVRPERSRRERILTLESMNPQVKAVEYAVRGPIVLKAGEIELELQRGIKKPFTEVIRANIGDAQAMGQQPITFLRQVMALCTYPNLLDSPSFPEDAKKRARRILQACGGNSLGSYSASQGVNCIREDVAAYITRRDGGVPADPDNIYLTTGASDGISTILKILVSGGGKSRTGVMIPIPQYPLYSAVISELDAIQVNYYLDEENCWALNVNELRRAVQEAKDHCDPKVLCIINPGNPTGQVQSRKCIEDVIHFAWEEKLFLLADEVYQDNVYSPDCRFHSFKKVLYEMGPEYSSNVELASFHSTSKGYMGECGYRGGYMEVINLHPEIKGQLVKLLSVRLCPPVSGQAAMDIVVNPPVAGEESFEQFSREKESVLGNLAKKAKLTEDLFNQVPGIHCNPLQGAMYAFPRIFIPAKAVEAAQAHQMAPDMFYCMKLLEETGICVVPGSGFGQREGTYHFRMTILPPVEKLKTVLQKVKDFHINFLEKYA
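Fluorescence read-out: pyruvate from GPT2 turnover coupled to pyruvate oxidase, HRP and Amplex Red (0.2mM ThPP, 0.2U/mL PO and HRP, 50uM Amplex final). Substrates 250uM a-KG, 2mM L-alanine; enzyme 10ng/uL; 30 min RT.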
3T3 cytotox = Cytotoxic Profiling in NIH 3T3 Cell Line of Diverse Libraries Using Quantitative High-Throughput Screening; NIH 3T3 viability, CellTiter-Glo ATP luminescence, 48-72 h; Potency, µM (series often up to 96.7 µM), for the others: at the top dose activity change, negative = cytotoxicity, usual class: inhibitors; 4.3% of 94,000 active; note: nearly all actives have a fitted effect of over 55% in size
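First NIH 3T3 cells are plated at 400 cells/well; next compound is pinned in; then plates incubate 48 or 72 hr at 37 °C; finally CellTiter-Glo is added and luminescence read after 10 min.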
NPR1 antag = Natriuretic polypeptide receptor (hNpr1) antagonism - Primary qHTS. Potency, µM (doses to about 46.3 µM), inactives show top-dose activity change, negative = inhibition, hits mostly inhibitors. 1.6% of 76,000 active. Atrial natriuretic peptide receptor 1 (Homo sapiens), P16066. HEK293 hNpr1 GloSensor cGMP, ANP-stimulated luminescence. AID 1347048, 2019; calls by dose curve; note: nearly all actives have a fitted effect of over 60% in size
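Compound pre-incubated 30 min at room temperature on GloSensor-loaded HEK293 cells stably carrying hNpr1 and the pGS-40F cGMP biosensor. Stimulation uses hNppA at 0.1 nM final; luminescence is taken at baseline and 20 min post-agonist.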
* hit, by the source's call; i = inactive; ? = inconclusive; . = not tested or not shown; [ ] = remark or other dose. Hits are enriched below; roughly 10% of the tested compounds scored in any of these assays. Unless noted, calls come from the whole dose curve; as a rule, active = well fitted curve in the direction sought with a large enough effect; inconclusive = small, poorly fitted or top-dose-only effect, or another doubt; inactive = no such curve, though single readings can be large; an effect the other way counts as inactive or inconclusive. % is set by controls: 0 for no effect and ±100 for the full control effect; potency is the fitted concentration of half-maximal effect.

SMILES	Luciferase inh	HEK293 tox	GPT2 inhibitor	3T3 cytotox	NPR1 antag
Clc1ccc(-c2nnc3n2CCN(Cc2ccsc2)C3)cc1	.	2%	i	?	.
CC(C)NC(=O)N1CCN(c2nccc(Nc3ccccc3Cl)n2)CC1	.	?	2%	35µM*	.
O[C@@H]1C[C@@H](c2nc(-c3ccccc3)no2)N(Cc2cccc(OC(F)(F)F)c2)C1	71µM*	?	?	?	-1%[70.6 µM]
COCc1cc(C[C@@H]2C[C@H](NCC3CC3)C2(C)C)no1	i	0%[230 µM]	4%[88.5 µM]	-1%[174 µM]	4%[70.6 µM]
O=C1COc2ccc(Oc3ccccc3)nc2CN1CCOc1ccccc1	i	100µM*	1%[88.5 µM]	?	?
O=C(NCc1ccco1)c1cc(-c2ccccc2F)cc2c1OCCN2Cc1cccnc1	i	?	1%	?	-29%
O=C(CC1CCCC1)N1CC[C@@H]2COCCN(Cc3ccccc3)[C@@H]2C1	i	79µM*	i	-28%	-2%
CN1Cc2ccc(NCc3ccccc3)nc2C(C)(C(=O)NCc2ccc3c(c2)OCO3)C1 (centres undefined)	i	?	-9%	?	-28%
O=C(NCc1ccccc1)C1CCc2nnc(C3CC3)n21 (centres undefined)	.	2%	?	-1%	.
Cn1ccc2c(C(=O)NCC3CCC(=O)N3)nc(-c3ccccc3O)cc21 (centres undefined)	i	?	1%[88.5 µM]	40µM*	0%[70.6 µM]
Cc1ccc(-c2cccc(CN3CCCC3C(=O)NC3CCCC3)c2)cc1Cl (centres undefined)	.	35µM*	.	?	.
O=C(c1ccc2c(c1)OCO2)N1CCCC2(CNc3ncccc3[S+](=O)([O-])N2)C1 (centres undefined)	.	-14%	.	-21%	.
CC(=O)c1ccc(NC(=O)O[C@@H]2CO[C@H]3[C@@H]2OC[C@@H]3NC(=O)Nc2ccc(Oc3ccccc3)cc2)cc1	i	32µM*	0%	?	?
COc1ccc(-c2nnc3ccc(N4CCN(C(C)=O)CC4)nn23)nc1	i	-4%[172 µM]	-28%[88.5 µM]	?	-8%[70.6 µM]
c1cncc(Nc2cc3c(cn2)CN(CC2CCCCC2)CCN3)c1	?	?	-3%[88.5 µM]	?	6%[70.6 µM]
CNC(=O)CCn1ncc2cc(OCc3ccccc3-c3ccccc3F)ccc21	?	100µM*	1%[88.5 µM]	79µM*	-20%[70.6 µM]
O=C(Nc1cccc(C(F)(F)F)c1)c1nc2c(o1)CCN(Cc1cccs1)CC2	8.9µM*	?	-10%[88.5 µM]	?	?
CC(C)C(=O)N1CCCC(c2noc(COc3ccccc3F)n2)C1 (centres undefined)	40µM*	?	-3%	-20%	10%
COc1cccc(-c2nc(N3CCOCC3)cc3c2CN(C)C3=O)c1	i	?	-3%[88.5 µM]	16µM*	4%[70.6 µM]
Cc1nn(-c2ccccc2)c2c1C(C(C)C)N(C1CCN(C(=O)c3ccccc3F)C1)C2=O (centres undefined)	.	79µM*	.	?	.
Cc1cc(N2CCC3(CCCN(CC4CCC4)C3=O)C2)nc2ccccc12 (centres undefined)	i	32µM*	4%	?	-1%
CC1(COc2ccccc2)COc2ccc(C(=O)NCc3ccco3)cc2N1 (centres undefined)	i	?	i	?	2%[70.6 µM]
CCCc1cc(CNC(=O)c2ccc(N3CCCN(CCC)CC3)nc2)on1	i	-15%	2%	-8%	-20%
COc1ccc2nc(C[C@@H]3C[C@@H](C(C)C)[C@H](CNCc4ccccn4)C=C3C)[nH]c2c1	i	79µM*	-11%[88.5 µM]	?	-25%[70.6 µM]
COCCNC(=O)c1ccc(OC2CCN(CCC(C)c3ccc(C)o3)CC2)c(Cl)c1 (centres undefined)	i	89µM*	?	?	1%
SMILES	Luciferase inh	HEK293 tox	GPT2 inhibitor	3T3 cytotox	NPR1 antag
Cn1c(=O)n([C@@H]2CCN(C(=O)CCc3nc4ccccc4s3)C2)c2ncccc21	.	-13%	-6%	?	.
CCCNc1cc(N2CCC(CCC(=O)NCc3cccc(OC)c3)CC2)ncn1	?	-15%	5%	-1%	-20%
CN1CCC2(C1)CN(CC1CC1)c1ccc(C(=O)Nc3ccccc3)cc12 (centres undefined)	?	?	2%[88.5 µM]	?	-1%[70.6 µM]
COc1ccc(CCNC(=O)c2cc(-c3cc(Cl)cc(Cl)c3)c3nncn3n2)cc1	.	-2%	i	-27%	.
Cc1cc(C)cc(-c2ccc(CN3CCCC(NC(=O)c4cccnc4)C3)cc2)c1 (centres undefined)	.	20µM*	-20%	20µM*	.
O=C(NC1CC1)C1CCN(C(=O)c2ncn3c2COC(c2ccc(F)cc2)C3)CC1 (centres undefined)	35µM*	8%	-2%	i	3%
O=c1c2nc(-c3ccsc3)ccc2ncn1-c1ccc(F)cc1F	i	100µM*	-12%[88.5 µM]	45µM*	-1%[70.6 µM]
Oc1ccccc1CN1CCOC[C@H]1c1ncc(-c2ccc(F)cc2)[nH]1	i	?	-11%[88.5 µM]	-29%[138 µM]	-24%[70.6 µM]
COc1ccc(OC)c(CN2CCC3(COC(=O)N3Cc3ccccc3)C2)c1 (centres undefined)	i	-29%[172 µM]	3%[88.5 µM]	?	-1%[70.6 µM]
Cc1ccc(-n2nc(C)c([C@@H]3C=C[C@@H](NCc4cccc(C#N)c4)C3)c2C)cc1Cl	?	25µM*	-10%[88.5 µM]	?	?
Cn1cc(-c2cc(-c3ccncc3)c3cncn3c2)cn1	i	?	?	40µM*	-4%[70.6 µM]
COCC(=O)N1CCCN(Cc2cccnc2)c2ccccc21	i	?	i	-4%	3%
C=CCOc1c(OC)ccc2c1CN(C1CCCC1)C(=O)CCN2CC(O)Cc1ccccc1 (centres undefined)	.	45µM*	.	?	.
CC(=O)NCCC1CCN(C(=O)Nc2ccc(C)c(F)c2)CC1	5µM*	3%	4%	i	-28%
CCOc1ccccc1C(=O)N1CCN(C(=O)c2nnn3c2COC(c2ccccc2)C3)CC1 (centres undefined)	i	?	5%	-18%	0%
Fc1cccc(CN2CCNc3cc(Nc4cccnc4)ncc3C2)c1	35µM*	?	?	32µM*	-9%[70.6 µM]
Cc1noc(-c2ccco2)c1C(=O)NCCC(c1ccccc1)c1ccccc1	i	40µM*	2%	?	-14%
COc1ccc(Nc2ccnc(N3CCCC(C(=O)NC4CCCC4)C3)n2)cc1 (centres undefined)	.	?	i	40µM*	.
Cc1c(-c2ccccc2F)[nH]c2ccc(CNC(=O)CCN3CCCC3=O)cc12	28µM*	?	3%	-27%	0%
COCCCNC(=O)C(C)(C)Oc1nn(Cc2cccc(Cl)c2)c2ccccc12	i	?	-7%[88.5 µM]	?	?

Screens (PubChem BioAssay)
